A selection: hits, their analogues and other compounds. The true share with any hit is near 27%.
sEH inh = soluble epoxide hydrolase inhibitors, primary screen, biochemical, human sEH | recombinant human sEH enzymatic activity assay | inhibition, % at 2 µM | 0.34% of 91,000 active; in the data active = inhibition above about 80%
Target sequence (P34913 whole entry, looked up): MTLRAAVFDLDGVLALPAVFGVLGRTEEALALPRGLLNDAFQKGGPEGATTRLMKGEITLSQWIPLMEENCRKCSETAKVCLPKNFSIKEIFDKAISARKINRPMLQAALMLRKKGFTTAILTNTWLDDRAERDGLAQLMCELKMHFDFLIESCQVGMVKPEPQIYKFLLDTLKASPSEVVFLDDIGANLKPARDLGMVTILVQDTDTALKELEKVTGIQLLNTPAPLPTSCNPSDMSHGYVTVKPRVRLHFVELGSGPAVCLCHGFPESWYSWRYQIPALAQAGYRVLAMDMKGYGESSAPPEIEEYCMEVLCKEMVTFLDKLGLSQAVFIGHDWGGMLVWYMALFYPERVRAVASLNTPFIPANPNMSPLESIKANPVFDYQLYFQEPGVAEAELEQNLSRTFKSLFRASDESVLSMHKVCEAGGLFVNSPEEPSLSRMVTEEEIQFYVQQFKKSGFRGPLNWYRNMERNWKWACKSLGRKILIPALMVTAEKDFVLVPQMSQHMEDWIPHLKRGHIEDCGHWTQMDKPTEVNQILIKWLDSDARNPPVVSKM
CYP2C9 inhib = blockers of cytochrome P450 2C9 activity – biochemical, luminescence, ADME assay, primary screen | CYP2C9 Supersomes, luciferin-H conversion | 20% of 96,000 active | inhibition, % at 5 µM;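 active = blocking of liver enzyme CYP2C9 beyond about 50% at 5 µM, limit read from the data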
CYP2C19 inhib = blockers of cytochrome P450 2C19 activity – biochemical, luminescence, ADME assay, primary screen | inhibition, % at 5 µM | 21% of 96,000 active | CYP2C19 Supersomes, luciferin-H EGE luminescence, 30 min;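 active = CYP2C19 inhibition above a set limit at 5 µM in the primary screen, cut at about 50% in these data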;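 note: plate controls were negative control wells for no effect and 2.5 mM tranylcypromine positive control for full effect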
CYP2C9 activ = human CYP2C9 activators, primary screen, biochemical, luminescence. 1.4% of 96,000 active. AID 1024, 2008. activation factor at 5 µM. recombinant CYP2C9, luciferin-H conversion; stronger effect = higher value; factor 1 = untreated enzyme, 0 = blocked. Cytochrome P450 2C9 (Homo sapiens), P11712;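 active = activation factor of 2 or more for CYP2C9 at a 5 µM dose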;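 note: 0 = sulfaphenazole-blocked wells and 1 = vehicle-only wells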
CYP2C19 activ = human CYP2C19 activators, primary screen, biochemical, luminescence. AID 1025, 2008. activation factor at 5 µM. 96,000 tested, under 10 active. Cytochrome P450 2C19 (Homo sapiens), P33261. recombinant CYP2C19, luciferin-H EGE luminescence; stronger effect = higher value; 0 = fully inhibited enzyme, 1 = untreated enzyme;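 active = activation factor of at least 2 at 5 µM in the primary screen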;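 note: 0 = wells with 2.5 mM tranylcypromine and 1 = vehicle-only wells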
sEH act = soluble epoxide hydrolase activators, primary screen, biochemical, human sEH; Bifunctional epoxide hydrolase 2 (Homo sapiens), P34913; purified human sEH enzymatic activity, activator screen; activation, % at 2 µM; 0.04% of 91,000 active; in the data active = activation above about 37%
* marks the source's active call; other numbers are inactive results; nt = no result shown.

SMILES	sEH inh	CYP2C9 inhib	CYP2C19 inhib	CYP2C9 activ	CYP2C19 activ	sEH act
Cc1ccc(-n2nc(C)c3c2OC(N)=C(C#N)C3c2ccoc2)cc1 (stereo not given)	nt	63.5*	25.8	0.4	0.7	nt
Cc1nc2c3cc(Cl)ccc3n(CCN3CCCCC3)c2s1	-7.0	27.5	44.6	0.7	0.6	6.0
COc1cc(-c2nc3n(n2)C(c2cccc(OC)c2OC)C2=C(CCCC2=O)N3)cc(OC)c1OC (stereo not given)	2.8	6.3	19.2	0.9	0.8	-1.0
Cc1ncc(N=Nc2ccccc2)c(-c2ccccc2)n1	-11.3	6.2	18.6	0.9	0.8	11.5
Cc1cccc(NC(=O)CN(C)S(=O)(=O)c2cnc[nH]2)c1	-3.9	93.0*	89.6*	0.1	0.1	4.2
CCCCNC(=O)c1onc(CSc2cccc3ccccc23)c1C(=O)O	8.1	96.8*	57.7*	0	0.4	-2.6
CCc1cc2ccccc2nc1SCC(=O)N1CCN(C(=O)c2ccco2)CC1	nt	80.3*	83.0*	0.2	0.2	nt
CCOC(=O)C1=NN(c2ccc(Cl)cc2)C(c2ccccc2)CC1=O (stereo not given)	11.9	nt	nt	nt	nt	-14.0
C=CCc1c(C)nn(CC(=O)O)c1-c1ccccc1	nt	0.3	-4.8	1	1	nt
COc1ccc(NC(=O)c2sc(SCc3ccccc3)nc2N)cc1	5.0	12.3	0.3	0.9	1	-1.5
COc1cccc(OC)c1-c1nn2c(-c3ccccc3Cl)nnc2s1	4.0	18.7	82.0*	0.8	0.2	-4.1
Clc1ccc(OCCCc2nc(-c3ccncc3)no2)c(Cl)c1	-3.6	84.1*	86.8*	0.2	0.1	4.8
COC(=O)C(NS(C)(=O)=O)(c1c(C)[nH]c2ccccc12)C(F)(F)F (stereo not given)	-6.4	12.3	63.5*	0.9	0.4	8.0
Cc1nn(C)c(Oc2cccc(Cl)c2)c1C(=O)Nc1ccc(F)cc1	-22.5	9.8	39.8	0.9	0.6	24.7
COc1ccc(-c2cc(C(F)(F)F)n3nc(C(=O)NCc4ccco4)c(Cl)c3n2)cc1	-4.1	48.3	28.4	0.5	0.7	7.9
CNS(=O)(=O)c1cccc(C(=O)OCC(=O)C23CC4CC(CC(C4)C2)C3)c1	-17.5	-66.3	-18.0	1.7	1.2	16.4
CCOC(=O)c1ccccc1OCc1cc(/C=N/n2cnnc2)ccc1OC	10.7	71.4*	60.9*	0.3	0.4	-10.7
Cc1ccc(C(=O)Oc2ccccc2C(=O)N2CCOCC2)cc1	5.6	nt	nt	nt	nt	-0.8
CN1C(=O)N2CN(C3CCCCC3)CN3C(=O)N(C)C1C23 (stereo not given)	-8.5	-16.4	-4.8	1.2	1	10.0
CC1=C(C#N)C(NC(=O)c2ccc(C)cc2)(C(F)(F)F)C(=O)N1 (stereo not given)	3.3	16.7	91.5*	0.8	0.1	-1.3
O=C(Nc1nccs1)c1cc2c(s1)CCCCC2	27.2	33.3	31.3	0.7	0.7	-26.2
N#Cc1c(NC(=S)NC(=O)Cc2cccs2)sc2c1CCCCC2	-6.1	88.7*	27.5	0.1	0.7	6.1
CC(C)NC(=S)NNC(=O)C12CC3CC(CC(C3)C1)C2	-12.2	-7.2	6.4	1.1	0.9	12.5
O=C(CSc1n[nH]c(-c2cccnc2)n1)Nc1ccccc1	-7.2	nt	nt	nt	nt	10.0
CCN1CCN(C(CNC(=O)c2ccc3c(c2)OCO3)c2cccnc2)CC1 (stereo not given)	-11.7	2.9	-20.7	1	1.2	10.6
SMILES	sEH inh	CYP2C9 inhib	CYP2C19 inhib	CYP2C9 activ	CYP2C19 activ	sEH act
COC(=O)c1ccc(OCCn2cnc3ccccc3c2=O)cc1	nt	25.2	28.6	0.7	0.7	nt
Cc1cc2oc(C(=O)NCc3ccc4c(c3)OCO4)c(C)c2cc1C	-9.6	55.1*	49.4	0.4	0.5	5.9
COc1ccc(C2C(C#N)=C(N)Oc3c2c(C)nn3-c2ccccc2)cc1Cn1nc(C)c([N+](=O)[O-])c1C (stereo not given)	-7.7	85.0*	30.9	0.2	0.7	7.6
COc1ccc(/C=C(/NC(=O)c2ccccc2)C(=O)N/N=C/c2cccs2)cc1OC	3.9	3.1	28.8	1	0.7	-3.2
Cc1ccc(N2C(N)=C(C#N)C(c3ccsc3)C3=C2CC(C)(C)CC3=O)cc1 (stereo not given)	1.5	83.2*	42.8	0.2	0.6	-1.7
CCOC(=O)N1CCN(S(=O)(=O)c2cc(Br)cc3c2N(C(C)=O)C(C)C3)CC1 (stereo not given)	nt	49.7	64.0*	0.5	0.4	nt
CCN(c1cccc(C)c1)S(=O)(=O)c1cccc2nsnc12	nt	53.3*	88.9*	0.5	0.1	nt
COc1ccc(NS(=O)(=O)c2cc(C)ccc2OC)cc1OC	-5.3	41.0	82.5*	0.6	0.2	3.1
Cn1cnnc1SCC(=O)Nc1ccc2nc(SCc3ccccc3F)sc2c1	-9.6	60.0*	47.0	0.4	0.5	8.6
O=C1NC2(CCCCC2)N=C1c1ccc(F)cc1	4.8	10.5	17.4	0.9	0.8	-2.0
N#Cc1cc2sc3nnc(-c4ccncc4)n3c2cc1C#N	nt	65.1*	92.4*	0.3	0.1	nt
Cc1ccc(CCNC(=O)CS(=O)Cc2nc(-c3cccc(C)c3)oc2C)cc1 (stereo not given)	nt	70.1*	64.0*	0.3	0.4	nt
COc1cc(-n2c(=O)c3ccccc3n(Cc3ccccc3)c2=O)cc(OC)c1OC	-2.0	-18.7	62.5*	1.2	0.4	4.3
Cc1cccc(N2CCN(c3cc(C)nc4nnnn34)CC2C)c1 (stereo not given)	nt	6.4	37.1	0.9	0.6	nt
COc1ccc(N(CC(=O)N2CCc3ccccc32)S(=O)(=O)c2c(C)noc2C)cc1	-8.7	13.1	1.8	0.9	1	9.0
CCS(=O)(=O)N1CCN(Cc2nc3ccccc3c(=O)[nH]2)CC1	nt	6.2	3.2	0.9	1	nt
CCOC(=O)c1c(-c2cccs2)csc1NC(=O)C(C)(C)C	0.9	42.9	-12.9	0.6	1.1	-1.4
COc1ccc(C(=O)C[n+]2ccc3c(c2)nc(-c2ccc(OC)cc2OC)n3C)cc1	9.9	-10.3	-18.0	1.1	1.2	-7.1
Fc1cccc(-c2cc3nc4c(c(N5CCC6(CC5)OCCO6)n3n2)CCCC4)c1	nt	74.1*	25.6	0.3	0.7	nt
Cc1cc(OCC(=O)N2CCCC2)cc(C)c1Cl	2.6	-38.6	7.8	1.4	0.9	2.7
Cc1c(Cl)cccc1NC(=O)CSc1ncnc2c1cnn2CCc1ccccc1	21.6	89.4*	63.1*	0.1	0.4	-20.5

Screening data (PubChem)
